85 compounds from PMC4336329 (PLoS ONE, 2015) can be followed below.

Hit rate of the full screen: of about 310,000 compounds, about 14,000 (4.5%) showed an effect of 50% or more. The effect is printed as a negative number. This is one part of a sample in which strong results are shown more often than they occur.
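Note: peak tail current of the secondary pulse compared with the same well before compound.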

For this experiment, the target named is human ether-à-go-go-related gene (hERG) potassium channel (human, UniProt Q12809). The experiment can be described thus: primary screen, population patch clamp on CHO cells stably expressing hERG; higher = less effect of the substance.
Sequence of human ether-à-go-go-related gene (hERG) potassium channel (Q12809 whole entry, looked up): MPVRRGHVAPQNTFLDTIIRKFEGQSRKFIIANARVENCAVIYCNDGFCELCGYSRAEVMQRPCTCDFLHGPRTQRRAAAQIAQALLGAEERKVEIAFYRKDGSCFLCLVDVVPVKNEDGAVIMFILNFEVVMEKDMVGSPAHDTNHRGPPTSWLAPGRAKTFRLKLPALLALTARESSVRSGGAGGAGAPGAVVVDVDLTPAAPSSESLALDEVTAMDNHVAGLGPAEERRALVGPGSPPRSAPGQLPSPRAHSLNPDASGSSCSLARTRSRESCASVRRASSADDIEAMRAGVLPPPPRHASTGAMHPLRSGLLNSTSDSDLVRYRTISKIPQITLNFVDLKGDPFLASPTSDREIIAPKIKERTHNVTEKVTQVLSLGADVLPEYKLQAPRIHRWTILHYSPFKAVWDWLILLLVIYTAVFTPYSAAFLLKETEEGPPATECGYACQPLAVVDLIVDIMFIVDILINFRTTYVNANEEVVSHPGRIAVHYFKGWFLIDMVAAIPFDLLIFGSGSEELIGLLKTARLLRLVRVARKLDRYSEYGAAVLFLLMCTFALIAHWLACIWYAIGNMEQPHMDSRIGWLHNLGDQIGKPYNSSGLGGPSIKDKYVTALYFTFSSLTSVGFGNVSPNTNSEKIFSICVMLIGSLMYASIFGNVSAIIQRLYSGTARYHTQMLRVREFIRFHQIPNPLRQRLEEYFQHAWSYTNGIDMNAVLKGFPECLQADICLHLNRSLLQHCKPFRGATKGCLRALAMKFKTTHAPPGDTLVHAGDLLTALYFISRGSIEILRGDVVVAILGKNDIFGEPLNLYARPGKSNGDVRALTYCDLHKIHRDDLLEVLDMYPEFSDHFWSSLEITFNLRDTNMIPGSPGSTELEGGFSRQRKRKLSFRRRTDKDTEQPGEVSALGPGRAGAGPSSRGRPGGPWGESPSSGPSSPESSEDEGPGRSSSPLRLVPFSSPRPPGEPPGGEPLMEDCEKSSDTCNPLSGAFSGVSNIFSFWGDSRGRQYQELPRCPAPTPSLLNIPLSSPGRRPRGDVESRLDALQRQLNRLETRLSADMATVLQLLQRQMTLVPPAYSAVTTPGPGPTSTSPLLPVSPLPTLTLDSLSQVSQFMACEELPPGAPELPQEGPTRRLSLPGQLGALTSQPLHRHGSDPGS
`CCc1cc(C(c2ccncc2)N2CCN(C)CC2)c(NC(=O)c2ccccc2)s1` (stereo not shown): the “hERG current change (%, negative = inhibition) at 10uM” value is listed as -40.2%.
Turning to `c1ccc(Cc2nc3ccccc3[nH]2)cc1`, the “hERG current change (%, negative = inhibition) at 10uM” value was found to be -6.39%.
In the case of `N#CCCn1cc(/C=N/NC(N)=S)c(-c2ccccc2)n1` it was -28%; in that of `CCN(CC(=O)Nc1c(F)cccc1F)C(=O)CN1C(=O)NC2(CCCC2)C1=O`, 22.5%.
For the compound `CCN(CC)CCCn1c2c(c(SCC(=O)Nc3nccs3)nc1=O)CCC2`, the “hERG current change (%, negative = inhibition) at 10uM” value was found to be -32%.
As to `COc1cc(CN2CCN(c3cccc(C)c3C)CC2)cc([N+](=O)[O-])c1O`, the “hERG current change (%, negative = inhibition) at 10uM” value is on record as 23.5%.
As to `Nn1cnnc1SCC(=O)Nc1ccc(C2CCCCC2)cc1`, the “hERG current change (%, negative = inhibition) at 10uM” value is on record as 12.5%.
The figure for `CN([C@@H](C(=O)OC(C)(C)C)c1ccccc1)S(=O)(=O)c1cccc(S(=O)(=O)N(C)[C@@H](C(=O)OC(C)(C)C)c2ccccc2)c1` is 14.3%; for `Nc1nccc(-c2ccc(-n3cnc4ccccc43)cc2)n1` it is -25.3%; for `CN(c1ccccc1)S(=O)(=O)c1ccc(Cl)nc1` it is 10.8%.
The figure for `Cc1ccc(-n2c3c(cc(C(=O)NCC(=O)c4ccccc4)c2=O)C(=O)CCC3)cc1` is 10.2%.
The figure for `N#Cc1ccccc1OCC(=O)NCCNC(=O)COc1ccccc1C#N` is -10.1%; for `Cc1cccc(C)c1NC(=O)CNC(=O)C(Cc1ccccc1)NC(=O)c1ccccc1` (stereo not shown) it is 13.5%.
For the compound `CN1CCN(C(=O)C2=C[C@H](c3ccc4c(c3)OCO4)C[C@H](OCCCCO)O2)CC1`, the “hERG current change (%, negative = inhibition) at 10uM” value is recorded as -8.06%.
In the case of `NC(=O)C(=O)N/N=C/c1c2ccccc2cc2ccccc12` it was -11.1%; in that of `CCc1ccc(N2CC(C(=O)OCC(=O)Nc3ccc(C#N)cc3)CC2=O)cc1` (stereo not shown), -57.9%; in that of `CCn1nc(C)c(Br)c1-c1nc(-c2cccc(C)c2)no1`, 19.1%.
For the compound `CC(=O)C12CCCCC1CC1C3CC(C)C4(O)CC(=O)CCC4(C)C3CCC12C` (stereo not shown), the “hERG current change (%, negative = inhibition) at 10uM” value is recorded as 21.8%.
In the case of `CSc1nc(=S)n(-c2ccccc2)c(C)c1C(C)=O` it was 11.9%.
As for `CC(NC(=O)c1cc([N+](=O)[O-])cc([N+](=O)[O-])c1)c1ccc(-n2ccnc2)cc1` (stereo not shown), the “hERG current change (%, negative = inhibition) at 10uM” value is listed as -73.5%.
In the case of `CCCP(=O)(CC(=O)N(CC)CC)c1ccccc1` (stereo not shown) it was 12%; in that of `CCC(C)n1c(=N)c(C#N)cc2c(=O)n3ccccc3nc21` (stereo not shown), -40.9%; in that of `CN(Cc1ccccc1)CC(O)COc1ccc(CNCCc2cccnc2)cc1` (stereo not shown), -11.5%.
The figure for `Cc1cc(Br)c(NC(=O)CN(C)CCOc2ccccc2)c(Br)c1` is -19.5%.
In the case of `CC(=O)Nc1ccc(NC(=O)C(C)OC(=O)c2cccc(S(=O)(=O)N3CCCC3)c2)cc1` (stereo not shown), the “hERG current change (%, negative = inhibition) at 10uM” value is on record as 10.4%.
In the case of `Cc1ccc(O)c(-c2cc3ccccc3[nH]2)c1` it was -15.8%; in that of `CCOC(=O)C1C(=O)C=C(/C=C/c2ccccc2)CC1c1ccc(Cl)cc1` (stereo not shown), -0.716%.
Consider `Cc1cc(C)cc(OCC(=O)Nc2ccc(N3CCN(C(=O)c4ccco4)CC3)cc2)c1`, for which the “hERG current change (%, negative = inhibition) at 10uM” value is -45.8%.
In the case of `Cc1sc2ncnc(N3CCC(C(=O)N(C)CC(=O)Nc4ccccc4Cl)CC3)c2c1C` it was -67.7%.
For `COc1ccc(N2CCN(CCNC(=O)Nc3ccc(Cl)cc3)CC2)cc1`, the “hERG current change (%, negative = inhibition) at 10uM” value was -60.7%.
As to `O=C(c1ccccc1F)N1CCC2(CC1)OCCO2`, the “hERG current change (%, negative = inhibition) at 10uM” value came to 30.8%.
In the case of `C/C(=N\NC(=O)c1cc(-c2ccc(O)cc2)nc2ccccc12)c1cccnc1` it was 11.7%; in that of `COc1cccc(CCNC(=O)CCc2nnc(-c3ccc4c(c3)OCO4)o2)c1`, -7.05%; in that of `CCOC(=O)C1CCN(CCC(=O)Nc2cc(C)ccc2C)CC1`, -10.7%.
The figure for `OC(COc1ccc(OCc2ccccc2)cc1)CN1CCOCC1` (stereo not shown) is -17%; for `Cc1cc(N2CCN(C)CC2)n2nc(-c3ccc(Cl)cc3)nc2n1` it is -77.3%; for `COCC(C)N1CCC(n2nccc2NC(=O)CCCc2ccccc2)CC1` (stereo not shown) it is -15.2%.
As to `O=S(=O)(N/N=C\c1cn(-c2ccccc2)nc1-c1ccccc1)c1ccccc1`, the “hERG current change (%, negative = inhibition) at 10uM” value is 5.42%.
For the compound `CSc1cccc(CN2CCN(Cc3ccccc3)C(CCO)C2)c1` (stereo not shown), the “hERG current change (%, negative = inhibition) at 10uM” value is given as -57.7%.
In the case of `Cn1c(=O)cc(OCC(=O)NCCCN2CCN(Cc3ccccc3)CC2)c2ccccc21` it was -17.8%.
As for `O=C(NNS(=O)(=O)c1ccc([N+](=O)[O-])cc1)C(=O)Nc1cccc(C(=O)O)c1`, the “hERG current change (%, negative = inhibition) at 10uM” value was 11.9%.
In the case of `O=C(c1cccc(S(=O)(=O)Nc2ccccc2F)c1)N1CCN(c2ccccc2F)CC1` it was -21.5%; in that of `Cc1cc(OCc2cc(C(=O)N(C)C3CCOCC3)no2)cc(C)c1Cl`, -13.5%; in that of `O=C(Cn1c(SCC(=O)N2CCCc3ccccc32)nc2ccccc21)N1CCCC1`, -13.2%.
In the case of `Cc1nc(S(=O)(=O)Cc2ccccc2Cl)nc2c1CCC2` it was 24.1%; in that of `CCOC(=O)C(NC(=O)CC)(Nc1ccc(S(=O)(=O)Nc2ncccn2)cc1)C(F)(F)F` (stereo not shown), 22.5%; in that of `CCOc1ccc(Nc2ccnc3cc(Cl)ccc23)cc1`, -7.97%.
Turning to `O=C(NN(CC(O)COc1ccccc1)CC(O)COc1ccccc1)c1ccccc1` (stereo not shown), the “hERG current change (%, negative = inhibition) at 10uM” value is recorded as -66.1%.
For `O=C(NCc1ccco1)c1ccc(CS(=O)(=O)c2cccc(C(F)(F)F)c2)o1`, the “hERG current change (%, negative = inhibition) at 10uM” value is -60.3%.
With `O=C(NCc1ccc(F)cc1)c1cccnc1C(=O)O`, the “hERG current change (%, negative = inhibition) at 10uM” value is reported as 13.5%.
The figure for `COc1ccccc1N(Cc1ccccc1)S(=O)(=O)c1cccc(C(=O)NC2CC(C)(C)NC(C)(C)C2)c1` is -73.4%; for `O=C(c1cc(-c2ccc(Cl)cc2)on1)N1CCOCC1` it is -0.136%.
In the case of `O=C(NCCN1CCN(C(=O)c2c(F)cccc2F)CC1)C(=O)Nc1ccc(Cl)cc1` it was -32.5%; in that of `CC1CCN(CCc2nc3cc(NC(=O)COc4ccc([N+](=O)[O-])cc4)ccc3n2C)CC1`, -68.4%.
For `COc1ccc(/C=C(\NC(=O)c2ccccc2)C(=O)NCc2cccnc2)cc1`, the “hERG current change (%, negative = inhibition) at 10uM” value was -70.5%.
`CCOc1ccc(S(=O)(=O)NCCC(=O)NCc2ccco2)cc1`: the “hERG current change (%, negative = inhibition) at 10uM” value was found to be -0.369%.
Turning to `Cn1c(CCN2CCOCC2)nc2cc(NC(=O)COc3ccc([N+](=O)[O-])cc3)ccc21`, the “hERG current change (%, negative = inhibition) at 10uM” value was determined as -21.1%.
Take `CCCCCCCCCCOC(=O)Cn1c(COc2ccccc2OC)[n+](C)c2ccccc21.[Cl-]`: the “hERG current change (%, negative = inhibition) at 10uM” value is -77.3%.
In the case of `Cc1cccc(C(=O)C2CCOC(C)(C)C2)c1` (stereo not shown) it was 13%; in that of `CC(=O)Oc1ccc(N2C(=O)CCC2=O)cc1`, 16%; in that of `CCOc1ccc(Nc2ccc([N+](=O)[O-])c3nonc23)cc1`, -53.9%.
Regarding `CCCN(CCC)CC(O)CN(c1ccccc1)S(=O)(=O)c1ccc(C)cc1` (stereo not shown), the “hERG current change (%, negative = inhibition) at 10uM” value was -80.3%.
The figure for `O=C(Nc1nnc(C2=COCCO2)o1)c1ccc(S(=O)(=O)N2CCCC2)cc1` is 17.2%; for `CN(C)CCNC(=O)COc1ccc(Cl)cc1Cl` it is -18.2%.
The figure for `CCc1ccccc1NC(=O)CN1CCN(CC(=O)NCc2ccc(Cl)cc2)CC1` is -46.6%; for `OCCCn1c(CCNc2nc(-c3ccc(F)cc3)cs2)nc2cc(C(F)(F)F)ccc21` it is -32.3%.
As to `CCCc1nn2c(=O)cc(CSCC(=O)Nc3ccccc3OC)nc2s1`, the “hERG current change (%, negative = inhibition) at 10uM” value is 14.8%.
In the case of `CCOC(=O)Cc1csc(NC(=O)Cc2cccs2)n1` it was 6.28%; in that of `Cn1cc(Br)c(C(=O)Nc2sc3c(c2C(N)=O)CCC3)n1`, 18.4%.
As for `CC1=CCC2C(=O)N(CCc3c[nH]c4ccccc34)C(=O)C2C1` (stereo not shown), the “hERG current change (%, negative = inhibition) at 10uM” value is -9.31%.
The figure for `CN1CCN(C(=O)c2ccc(OCCOc3ccccc3)cc2)CC1` is -9.69%; for `CCOc1ccc(C(=O)COC(=O)CN2C(=O)NC3(CCCCC3C)C2=O)cc1` (stereo not shown) it is -42.7%.
The figure for `CC1CCC(C(C)C)C(OC(=O)Cn2c(COc3ccccc3)[n+](C)c3ccccc32)C1.[Cl-]` (stereo not shown) is -80.4%; for `CCc1ccc2nc(N(CCCN(C)C)C(=O)c3ccc(S(=O)(=O)N4CCc5ccccc5C4)cc3)sc2c1.Cl` it is -7.91%.
On to `O=c1[nH]c(O)c(C=NC2CCN(Cc3ccccc3)CC2)c(=O)[nH]1`, for which the “hERG current change (%, negative = inhibition) at 10uM” value was -31.6%.
The figure for `Cc1ccccc1OCC(O)CN1CCN(CCN2C(=O)c3cccc4cccc(c34)C2=O)CC1` (stereo not shown) is -74.2%.
Turning to `COc1ccccc1N1CCN(CCCNC(=O)Cn2ncc3c([nH]c4ccccc43)c2=O)CC1`, the “hERG current change (%, negative = inhibition) at 10uM” value is -68.6%.
The figure for `O=C(NC1CCCN(c2ccc(C(F)(F)F)cn2)C1)c1ccnc(Cl)c1` (stereo not shown) is -55.5%.
In the case of `Cc1cccc(NC(=S)N(CCCN2CCOCC2)Cc2ccccn2)c1` it was -22.3%.
Regarding `COc1ccc(CN2CCCC(C(=O)c3ccc4c(c3)OCO4)C2)c(F)c1` (stereo not shown), the “hERG current change (%, negative = inhibition) at 10uM” value is -64.2%.
The figure for `COc1ccccc1NC(=O)c1cc(Cl)ccc1NC(=O)c1ccco1` is -1.81%.
In the case of `COc1ccccc1N1CCN(C(=O)c2cc3c(=O)n4cccc(C)c4nc3s2)CC1` it was -11.2%; in that of `CN1CCCN(C(=O)/C=C/c2ccc(F)cc2)CC1`, -23.7%.
The figure for `O=C(Nc1ccc(N2CCN(C(=O)c3ccco3)CC2)cc1)c1ccco1` is 20.7%; for `Cc1cc(C)n(CC(=O)NNC(=O)COc2ccc(Cl)cc2Cl)n1` it is 3.06%.
